Consider ten compounds from PubChem BioAssay (Tox21).

Test [1] in a line: qHTS assay to test for compound auto fluorescence at 535 nm (green) in HEK293 cells (AID 720680). In general terms: In qHTS, concentration-response curves come from the screen itself.
Test [2] can be described thus: qHTS assay to test for compound auto fluorescence at 460 nm (blue) in HEK293 cell free culture (AID 720681). Summed up: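 Compounds were added to cell-free DMEM with 10% FBS and fluorescence read directly. The blue channel used 405 nm excitation and 460 nm emission, with triamterene as the reference fluorophore.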
Test [3] is described as follows: qHTS assay to test for compound auto fluorescence at 535 nm (green) in HEK293 cell free culture (AID 720682). In outline:
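Cell-free medium (DMEM, 10% FBS) receives compound or DMSO by pintool. Plate read directly at Ex 485/Em 535 nm. Signal converted to fluorescein equivalency.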

The nature of test [4]: qHTS assay to test for compound auto fluorescence at 590 nm (red) in HEK293 cell free culture (AID 720683). In outline:
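Cell-free wells of DMEM with 10% FBS received compound, and intrinsic fluorescence was read at excitation/emission 540/590 nm. Values expressed as equivalence to Rose Bengal sodium.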

A short description of test [5]: qHTS assay to test for compound auto fluorescence at 590 nm (red) in HepG2 cell free culture (AID 720684). Summed up:
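Compound was pinned into wells holding MEM with 10% FBS and no cells, and red fluorescence was read at Ex/Em 540/590 nm. Signal is expressed as auto fluorescence equivalency relative to Rose Bengal sodium.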

Test [6] can be described thus: qHTS assay to test for compound auto fluorescence at 535 nm (green) in HepG2 cell free culture (AID 720686).
Test [7] is described as follows: qHTS assay to test for compound auto fluorescence at 460 nm (blue) in HepG2 cells (AID 720687). Summed up: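 HepG2 cells in MEM with 10% FBS, attached overnight at 37 C, were exposed to compound or DMSO for 1 hr at 37 C, 5% CO2. Blue fluorescence was read at 405/460 nm, with triamterene as reference fluorophore.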
Test [8] is described as follows: qHTS assay for identifying genotoxic compounds that show differential cytotoxicity against isogenic chicken DT40 cell lines with known DNA damage response pathways - wild type cell line (AID 743012). Further: nearly all actives have a fitted effect of over 60% in size. Further: potency means the concentration at half of the fitted maximal effect. Summed up:
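Using parental DT40 (300 cells/well), compounds delivered in DMSO incubate 40 h at 37 C/5% CO2. CellTiter-Glo reagent then stands 30 min at room temperature, and luminescence gives cell viability.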

The nature of test [9]: qHTS assay for identifying genotoxic compounds that show differential cytotoxicity against isogenic chicken DT40 cell lines with known DNA damage response pathways - Rad54/Ku70 mutant cell line (AID 743015). Further: nearly all actives have a fitted effect of over 60% in size. Further: potency means the concentration at half of the fitted maximal effect.
A short description of test [10]: qHTS assay to identify small molecule antagonists of the androgen receptor (AR) signaling pathway - cell viability counter screen (AID 743033; further: nearly all actives have a fitted effect of over 45% in size; further: potency means the concentration at half of the fitted maximal effect).
The nature of test [11]: qHTS assay to identify small molecule antagonists of the androgen receptor (AR) signaling pathway using the MDA cell line - cell viability counter screen (AID 743041; further: nearly all actives have a fitted effect of over 45% in size). In outline: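 MDA-kb2 AR-luc cells (MMTV-luciferase, AR/GR responsive) treated with compounds plus R1881 agonist for 16 h at 37C. CellTiter-Fluor added at 15.5 h; fluorescence read after 30 min in the same wells.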

Test [12] is described as follows: qHTS assay to identify small molecule antagonists of the thyroid receptor (TR) signaling pathway - cell viability counter screen (AID 743064). Further: nearly all actives have a fitted effect of over 50% in size. Further: potency means the concentration at half of the fitted maximal effect. Summed up:
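GH3.TRE-Luc cells, 4 h pre-plating; cpd + T3 1 nM final; 37 °C 23.5 h; CellTiter-Fluor 30 min; fluorescence read.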

Test [13] can be described thus: qHTS assay to identify small molecule antagonists of the thyroid receptor (TR) signaling pathway (AID 743065). Further: nearly all actives have a fitted effect of over 55% in size. Further: potency means the concentration at half of the fitted maximal effect. Summed up:
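GH3.TRE-Luc rat pituitary cells (two TREs driving luciferase) were dosed with compound, then stimulated with 1 nM T3 (final) for 23.5 h at 37 C. ONE-Glo luminescence was the read-out, with CellTiter-Fluor fluorescence as the cytotoxicity counter-screen.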

Test [14] concerns the target Glucocorticoid receptor (Homo sapiens) (UniProt P04150). The test is described as follows: qHTS assay to identify small molecule agonists of the glucocorticoid receptor (GR) signaling pathway (AID 720691; active means well fitted activation curve with a large enough effect in the signal ratio in the repeat runs, not every such curve was filed as active; the % refers to the signal ratio; further: potency means the concentration at half of the fitted maximal effect). In outline:
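Reporter read-out: fluorescence intensity following 2 h room-temperature LiveBLAzer B/G FRET substrate loading. Prior step: GR-bla HeLa cells held 4 h, then treated 18 h at 37 C.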

For test [15] the target is unchanged. As to the kind of experiment: qHTS assay to identify small molecule antagonists of the glucocorticoid receptor (GR) signaling pathway (AID 720692; active means well fitted inhibition curve with a large enough effect in the signal ratio in the repeat runs, not every such curve was filed as active; the % refers to the signal ratio; further: potency means the concentration at half of the fitted maximal effect). Summed up: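 Dexamethasone (5 nM final) stimulated a stably integrated GRE-beta-lactamase reporter in HeLa cells during 18 h co-incubation with compounds; signal was quantified as fluorescence intensity of B/G FRET substrate after 2 h.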

Test [16] can be described thus: qHTS assay to identify small molecule antagonists of the glucocorticoid receptor (GR) signaling pathway - cell viability counter screen (AID 720693). Further: nearly all actives have a fitted effect of over 55% in size.
Test [17] in a line: qHTS assay for identifying genotoxic compounds that show differential cytotoxicity against isogenic chicken DT40 cell lines with known DNA damage response pathways - Rev3 mutant cell line (AID 743014). Further: nearly all actives have a fitted effect of over 55% in size. Further: potency means the concentration at half of the fitted maximal effect.

“And” between values parts separate entries of the source, which are not always exact repeats. Identical values can stand only once. Records with an inconclusive call do not appear. More than one record can exist for a structure, and the calls need not agree. The source made the active and inactive calls. Unless noted, the call rests on the fitted dose curve; in most records, active means well fitted curve in the direction sought with a large enough effect in the repeat runs; inconclusive means weak or mixed curves; inactive means no such curve, though single readings can be large; an effect the other way counts as inactive or inconclusive.

Chain of Glucocorticoid receptor (Homo sapiens) (P04150 whole entry, looked up): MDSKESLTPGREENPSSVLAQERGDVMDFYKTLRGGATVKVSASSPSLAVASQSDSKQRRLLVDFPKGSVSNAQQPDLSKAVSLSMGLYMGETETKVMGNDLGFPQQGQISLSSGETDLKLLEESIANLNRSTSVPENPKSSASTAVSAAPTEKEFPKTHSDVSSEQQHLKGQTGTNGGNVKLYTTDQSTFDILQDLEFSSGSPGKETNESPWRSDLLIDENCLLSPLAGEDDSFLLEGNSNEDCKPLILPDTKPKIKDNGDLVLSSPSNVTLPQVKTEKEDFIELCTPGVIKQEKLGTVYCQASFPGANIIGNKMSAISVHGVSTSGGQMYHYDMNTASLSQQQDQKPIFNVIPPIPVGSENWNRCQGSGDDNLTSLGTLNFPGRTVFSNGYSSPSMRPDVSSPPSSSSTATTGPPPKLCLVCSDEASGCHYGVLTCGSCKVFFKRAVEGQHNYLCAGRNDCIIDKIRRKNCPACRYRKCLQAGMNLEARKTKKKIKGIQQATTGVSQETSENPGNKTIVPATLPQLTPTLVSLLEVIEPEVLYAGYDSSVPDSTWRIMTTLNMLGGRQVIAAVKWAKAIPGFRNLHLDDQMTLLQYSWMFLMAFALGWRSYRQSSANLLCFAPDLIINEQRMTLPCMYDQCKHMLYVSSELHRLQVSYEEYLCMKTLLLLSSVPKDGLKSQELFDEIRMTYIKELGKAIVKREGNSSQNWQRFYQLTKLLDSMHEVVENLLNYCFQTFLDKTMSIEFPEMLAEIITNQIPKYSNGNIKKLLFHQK

Take `c1cc(N(CC2CO2)CC2CO2)ccc1OCC1CO1` (centres undefined): the Potency entry in test [1], in [3], in test [4], in test [5], in test [6] and in test [10] was “inactive” in each case. Also, the Potency entry in test [11] is “inactive”. Further, the compound was called inactive in test [2] and in test [7]. Moreover, the Potency in test [8] was 687 nM (active) and 306 nM (active); in [9], 770 nM (active) and 273 nM (active); in test [12], 19.4 µM (active) and 27.3 µM (active); in [13], 4.86 µM (active) and 3.86 µM (active).

As for `CCC(C)c1ccccc1O` (centres undefined), the Potency entry in test [1], in [3], in test [4], in test [5], in test [6] and in [14] was “inactive” throughout. Besides, the Potency entry in test [15], in test [16], in [8], in test [9], in test [10] and in [11] was “inactive” each time. Further, the Potency result in test [12] and in [13] was “inactive” each time. The compound was called inactive in [2] and in test [7].

Turning to `CC(CCC(=O)O)(c1ccc(O)cc1)c1ccc(O)cc1`, the Potency result in test [1], in test [3], in test [4], in test [5], in [6] and in test [14] was “inactive” each time. In addition, the Potency result in test [15], in test [16], in test [8], in test [17], in [9] and in test [10] was “inactive” each time. The Potency result in test [11], in test [12] and in test [13] was “inactive” each time. Further, the result in test [2] and in [7] was inactive.

In the case of `CCCC(=O)O`, the Potency result in [1], in test [3], in test [4], in test [5], in [6] and in test [14] was “inactive” throughout. Besides, the Potency entry in test [15], in test [16], in test [8], in test [9], in test [10] and in test [11] was “inactive” throughout. Besides, in test [12], the Potency result is “inactive”. Besides, the compound was called inactive in test [2] and in test [7].

For `CC(C)OC=O`, the Potency result in test [1], in test [3], in [4], in test [5], in [6] and in test [14] was “inactive” throughout. The Potency result in test [15], in test [16], in [8], in test [9], in test [10] and in test [11] was “inactive” in each case. Besides, the Potency result in test [12] and in test [13] was “inactive” throughout. The call in test [2] and in test [7] was inactive.

Regarding `CN(C)C(=N)N=C(N)N`, the Potency result in [1], in test [3], in test [4], in [5], in test [6] and in [15] was “inactive” in each case. The Potency entry in [16], in test [10], in [11], in test [12] and in test [13] was “inactive” each time. The outcome in [2] and in [7] was inactive. Also, in test [14], the Potency was 2.56 µM (active) and inactive.

For `C#C[C@]1(O)CC[C@H]2[C@@H]3CCC4=Cc5oncc5C[C@]4(C)[C@H]3CC[C@@]21C`, the Potency entry in [1], in test [3], in test [4], in test [5], in test [6] and in test [14] was “inactive” each time. For the same compound, the Potency entry in test [11] was “inactive”. Also, the compound was classed as inactive in test [2] and in [7]. Further, the Potency in test [15] was 5.35 µM (active); in test [8] it was 9.69 µM (active); in test [17], “inactive and 24.3 µM (active)”; in test [9] it was 13.7 µM (active); in [10] it was “inactive and 38.9 µM (active)”; in test [12], “inactive and 61.1 µM (active)”.

With `C=C(C)C1CC=C(C)CC1` (centres undefined), the Potency entry in [1], in test [3], in test [4], in test [5], in test [6] and in test [16] was “inactive” each time. The Potency entry in [8], in test [17], in test [9], in test [10], in test [11] and in [12] was “inactive” in each case. For the same compound, the call in test [2] and in test [7] was inactive.

Consider `O=CCCCC=O`, for which the Potency entry in [1], in [3], in test [4], in [5], in test [6] and in test [14] was “inactive” each time. In addition, the Potency entry in [16], in test [10], in test [11], in test [12] and in test [13] was “inactive” throughout. For the same compound, the compound was classed as inactive in [2] and in [7]. For the same compound, the Potency was 6.11 µM (active) in [8]; “inactive and 2.73 µM (active)” in test [9].

As for `C[C@]12CC[C@H]3[C@@H](CCC4=CC(=O)CC[C@@]43C)[C@@H]1CC[C@@H]2C(=O)CO`, the Potency result in [1], in test [3], in [4], in [5], in test [6] and in test [14] was “inactive” throughout. In addition, the Potency result in [10], in test [11] and in [12] was “inactive” in each case. Also, the compound was classed as inactive in test [2] and in test [7]. Further, the Potency in test [15] is 811 nM (active) and 977 nM (active); in [8], 6.86 µM (active); in test [9], 8.63 µM (active).
